Screening data as filed in PubChem.
Pf Dd2 inh = blocks growth of Plasmodium falciparum Dd2 parasites; P. falciparum Dd2 growth, SYBR Green, 72 h; hits give low values; activity change, % at 10 µM; 2.3% of 94,000 active; in the data active = activity change below about -80%
T cruzi growth = blocks T. cruzi growth in NIH3T3 culture; T. cruzi beta-gal in NIH3T3, GalScreen luminescence, 90 h; 5.9% of 77,000 active; inhibition, % at 8.34 µM;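 active = mean inhibition above about 93%, with at least 55% of replicates each passing it, limit read from the data, passing the limit was not always enough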
C diff growth = C. difficile growth inhibition | Clostridium difficile clinical isolate growth, OD600, 24 h; hits give low values | growth activity, negative = inhibition, % at 16 µg/mL (by protocol) | 0.25% of 86,000 active | AID 1259249;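 active = mean growth activity at or below -80% and every replicate also at or below -80%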;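 also: 0% = DMSO wells and -100% = levofloxacin 16 µg/mL wells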
The depositor's hits bear a star; ! = not active in a repeat. Hits are enriched below; roughly 6.7% of the tested compounds scored in any of these assays.

Screening Cc1ccc(S(=O)(=O)Nc2ccc3c(c2)C(=O)N([C@@H](C)CO)C[C@H](C)[C@@H](CN(C)C(=O)Nc2cccc4ccccc24)OCCCC[C@@H](C)O3)cc1 returned Pf Dd2 inh -84.9*, T cruzi growth 94.9 and C diff growth -7.4.
COCC#Cc1ccc2c(c1)O[C@@H](CN(C)S(=O)(=O)c1ccc(OC)cc1)[C@@H](C)CN([C@H](C)CO)S2(=O)=O was read as Pf Dd2 inh -18.0 and C diff growth 9.2.
COc1ccc(S(=O)(=O)N(C)C[C@@H]2OCCCC[C@H](C)Oc3ccc(NS(=O)(=O)c4ccc(F)cc4)cc3C(=O)N([C@H](C)CO)C[C@H]2C)cc1 was read as Pf Dd2 inh -60.1, T cruzi growth 81.4 and C diff growth 18.4.
COc1ccccc1C#Cc1ccc2c(c1)[C@H]1[C@H](CCN1C(=O)c1ccc(F)cc1)[C@@H](CO)N2 was read as Pf Dd2 inh -65.0 and C diff growth -100.8*.
For COc1ccc2c3c(n(C)c2c1)[C@@H](CO)N(CC1CC1)CC31CN(C(=O)c2ccccc2)C1 the results were Pf Dd2 inh -55.5 and C diff growth 5.8.
`COc1cccc(S(=O)(=O)N(C)C[C@H]2OCc3ccccc3-c3c(n(C)c4ccccc34)C(=O)N([C@@H](C)CO)C[C@@H]2C)c1` gave Pf Dd2 inh -83.4*, T cruzi growth 34.7 and C diff growth 1.9.
C[C@@H]1CCCCO[C@@H](CN(C)C(=O)CCC(F)(F)F)[C@H](C)CN([C@@H](C)CO)C(=O)c2cc(NC(=O)c3ccccc3)ccc2O1 was read as Pf Dd2 inh -12.4, T cruzi growth -18.2 and C diff growth -3.5.
For C[C@@H]1CCCCO[C@H](CN(C)C(=O)Nc2ccc(F)cc2)[C@H](C)CN([C@H](C)CO)C(=O)c2cc(NS(=O)(=O)c3cccs3)ccc2O1 the results were Pf Dd2 inh -86.4*, T cruzi growth 78.7 and C diff growth 3.6.
Cc1ccc(S(=O)(=O)N(C)C[C@H]2OCCCC[C@H](C)Oc3ccc(NC(=O)C4CCCCC4)cc3C(=O)N([C@H](C)CO)C[C@H]2C)cc1 was read as Pf Dd2 inh -84.5* and T cruzi growth 49.2.
Screening C[C@@H]1CN([C@@H](C)CO)C(=O)Cc2cc(NS(C)(=O)=O)ccc2O[C@H]1CN(C)S(=O)(=O)c1cccs1 returned Pf Dd2 inh 6.0, T cruzi growth 50.2 and C diff growth -10.1.
`C[C@H](CO)N1C[C@H](C)[C@@H](CN(C)Cc2ccc(Cl)c(Cl)c2)Oc2ccc(NC(=O)Nc3ccc4c(c3)OCO4)cc2C1=O` gave Pf Dd2 inh -15.0 and T cruzi growth 74.5.
For COc1ccc(NC(=O)N(C)C[C@@H]2Oc3ncccc3C(=O)N([C@H](C)CO)C[C@@H]2C)cc1 the results were Pf Dd2 inh 17.9 and C diff growth 1.2.
CCCNC(=O)N1[C@H](C#N)[C@@H](c2ccc(-c3cccc(OC)c3)cc2)[C@@H]1CO was read as Pf Dd2 inh -52.5, T cruzi growth 77.4 and C diff growth 2.7.
C[C@@H]1CN([C@@H](C)CO)C(=O)c2cc(NC(=O)Nc3ccc(F)cc3)ccc2O[C@@H](C)CCCCO[C@H]1CN(C)C(=O)c1ccccc1 was read as Pf Dd2 inh 54.2, T cruzi growth 68.5 and C diff growth 7.2.
C[C@@H]1CN([C@@H](C)CO)C(=O)c2cccc(NS(=O)(=O)c3ccc(F)cc3)c2O[C@@H]1CN(C)Cc1ccc(C(=O)Nc2ccccc2N)cc1 was read as Pf Dd2 inh -89.7*, T cruzi growth 79.0 and C diff growth 9.2.
For CN(C)C(=O)C[C@@H]1C[C@@H]2c3cc(NC(=O)Nc4ccc(C(F)(F)F)cc4)ccc3O[C@@H]2[C@H](CO)O1 the results were Pf Dd2 inh -4.9, T cruzi growth -19.9 and C diff growth 1.0.
COCC#Cc1ccc2c(c1)O[C@H](CN(C)Cc1ccncc1)[C@@H](C)CN([C@@H](C)CO)S2(=O)=O was read as Pf Dd2 inh 17.1, T cruzi growth 53.5 and C diff growth -1.5.
CCS(=O)(=O)N1CC2(CN(Cc3ccccc3F)[C@H](CO)c3[nH]c4cc(OC)ccc4c32)C1 was read as Pf Dd2 inh -82.5* and C diff growth 0.8.
`Cc1noc(C)c1S(=O)(=O)Nc1ccc2c(c1)C(=O)N([C@H](C)CO)C[C@@H](C)[C@@H](CN(C)C(=O)Nc1cccc3ccccc13)OCCCC[C@@H](C)O2` gave Pf Dd2 inh -88.1*, T cruzi growth 82.9 and C diff growth 4.8.
For C[C@@H]1CN([C@H](C)CO)S(=O)(=O)c2ccc(C#CC3CCCCC3)cc2O[C@@H]1CN(C)C the results were Pf Dd2 inh -81.1*, T cruzi growth 50.5 and C diff growth 17.5.
For CO[C@H]1CN(C)C(=O)c2cc(NC(=O)NC(C)C)ccc2OC[C@@H](C)N(C)C[C@H]1C the results were Pf Dd2 inh 23.4, T cruzi growth -16.7 and C diff growth -0.8.
`CCCNC(=O)N1CCC2(CC1)CN(Cc1cccc(OC)c1)[C@H](CO)c1[nH]c3cc(OC)ccc3c12` gave Pf Dd2 inh -73.8 and C diff growth 1.9.
Screening Cc1noc(C)c1S(=O)(=O)N(C)C[C@@H]1OCCCC[C@H](C)Oc2ccc(NC(=O)C3CCCCC3)cc2C(=O)N([C@@H](C)CO)C[C@H]1C returned Pf Dd2 inh -82.8*, T cruzi growth -7.6 and C diff growth -0.8.
`C[C@@H]1CN([C@H](C)CO)C(=O)c2cc(NC(=O)C3CCCCC3)ccc2O[C@@H](C)CCCCO[C@@H]1CN(C)S(=O)(=O)c1ccc(F)cc1` gave Pf Dd2 inh -82.4*, T cruzi growth 79.3 and C diff growth -4.2.
C[C@H](CO)N1C[C@H](C)[C@H](CN(C)C)Oc2cc(C3=CCCCC3)ccc2S1(=O)=O was read as Pf Dd2 inh -11.4 and T cruzi growth -64.1.
Screening C[C@H](CO)N1C[C@H](C)[C@H](CN(C)Cc2ccccc2)Oc2ccc(NC(=O)Nc3cccc4ccccc34)cc2CC1=O returned Pf Dd2 inh -46.0, T cruzi growth 72.8 and C diff growth 2.3.
`C[C@@H]1CCCCO[C@H](CN(C)C(=O)Nc2ccc(C(F)(F)F)cc2)[C@@H](C)CN([C@H](C)CO)C(=O)c2cc(NC(=O)Nc3ccc4c(c3)OCO4)ccc2O1` gave Pf Dd2 inh -38.0, T cruzi growth 107.3* and C diff growth 0.5.
For C[C@H](CO)N1C[C@H](C)[C@@H](CN(C)S(=O)(=O)c2cn(C)cn2)OCCCC[C@H](C)Oc2ccc(NC(=O)c3ccccc3)cc2C1=O the results were Pf Dd2 inh -18.9, T cruzi growth -26.7 and C diff growth 3.9.
`C[C@H]1CN([C@@H](C)CO)C(=O)c2cc(NC(=O)Nc3ccc(C(F)(F)F)cc3)ccc2O[C@@H]1CN(C)C(=O)Nc1cccc2ccccc12` gave Pf Dd2 inh -95.2*, T cruzi growth -19.0 and C diff growth -3.5.
For COc1ccc(CN(C)C[C@@H]2Oc3c(NC(=O)Nc4ccc(OC)cc4)cccc3C(=O)N([C@H](C)CO)C[C@@H]2C)cc1 the results were Pf Dd2 inh -5.9, T cruzi growth -7.2 and C diff growth -2.4.
COc1ccc2c3c([nH]c2c1)[C@H](CO)N(C)CC31CN(S(=O)(=O)c2cn(C)cn2)C1 was read as Pf Dd2 inh 31.4 and C diff growth -3.1.
